Measurements: PubChem BioAssay AID1030 (National Center for Advancing Translational Sciences (NCATS), 2008)
In all, about 220,000 compounds went through this assay and about 16,000 (7.3%) were called active. Entries that show only a call come without a potency. Not shown: some 25% with an inconclusive outcome. This excerpt belongs to a sample that is enriched for actives. A number with no mark means an inactive call. Calls come from the whole dose curve; as a rule, active = well fitted inhibition curve with a large enough effect (not every such curve was filed as active); inconclusive = small, poorly fitted or top-dose-only effect, or another doubt; inactive = no such curve, though single readings can be large or run the other way.

Biological target: Aldehyde dehydrogenase 1A1 (Homo sapiens) (UniProt P00352)
Sequence (P00352 whole entry, looked up): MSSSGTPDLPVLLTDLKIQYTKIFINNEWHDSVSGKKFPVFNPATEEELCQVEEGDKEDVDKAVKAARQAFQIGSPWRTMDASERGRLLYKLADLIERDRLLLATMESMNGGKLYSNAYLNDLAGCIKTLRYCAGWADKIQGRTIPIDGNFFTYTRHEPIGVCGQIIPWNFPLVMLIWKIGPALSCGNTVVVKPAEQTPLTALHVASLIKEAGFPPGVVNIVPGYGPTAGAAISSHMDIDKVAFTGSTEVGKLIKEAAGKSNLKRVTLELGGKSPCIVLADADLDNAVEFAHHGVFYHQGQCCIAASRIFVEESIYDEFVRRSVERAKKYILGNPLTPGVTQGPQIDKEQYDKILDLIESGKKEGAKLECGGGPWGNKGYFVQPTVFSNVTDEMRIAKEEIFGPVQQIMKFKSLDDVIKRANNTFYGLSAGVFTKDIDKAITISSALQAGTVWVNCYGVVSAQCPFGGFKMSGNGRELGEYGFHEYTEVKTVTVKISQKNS
Assay: qHTS Assay for Inhibitors of Aldehyde Dehydrogenase 1 (ALDH1A1)
Conditions: Purified ALDH1A1, NADH fluorescence, propionaldehyde substrate; series mostly up to 75.3 µM
Potency is the fitted concentration of half-maximal effect.

Structure (SMILES)	Potency	activity, negative = inhibition
N/C(=N\OC(=O)Nc1ccc(Cl)c(Cl)c1)c1ncc(C(F)(F)F)cc1Cl	25.1 µM (active)	–
CC(C)N(C(=O)Cn1c(SCC(=O)N2CCN(c3ccccc3)CC2)nc2ccccc21)C(C)C	25.1 µM (active)	–
O=C1CSC(c2ccccc2)N1c1nc(-c2ccc(Cl)cc2Cl)cs1 (stereo not drawn)	inactive	–
Cc1cc(C)n2nc(SCC(N)=O)nc2n1	inactive	–
O=C(/C=C/c1ccc(Cl)cc1Cl)NCc1ccco1	inactive	–
C=CCn1cc(C(=O)NCc2ccc(Cl)cc2)c(=O)c2cc(S(=O)(=O)N(CC)CC)ccc21	inactive	–
CSCCC(NC(=O)C1CCC(C)CC1)C(=O)NCc1ccco1 (stereo not drawn)	inactive	–
COC(=O)CN1C(=O)N/C(=C/c2ccc(OC)c(C)c2OC)C1=O	6.31 µM (active)	–
O=C(Cc1ccc(-c2ccccc2)cc1)NC(c1ccccc1)c1ccccc1	10 µM (active)	–
Cc1cc(-c2nnc(CCC(=O)NC(c3ccccc3)c3ccccc3)o2)no1	inactive	–
COc1cc(C=O)c(Br)cc1OCC(=O)NCc1ccccc1	inactive	–
CN1CCC(=NNC(=O)CN(c2cccc(Cl)c2)S(C)(=O)=O)CC1	inactive	–
O=C(Cl)c1ccccc1[N+](=O)[O-]	inactive	–
CSc1nc2ccc(NC(=O)c3c(F)cccc3F)cc2s1	inactive	–
CC(Oc1ccc(Br)cc1Br)C(=O)NC1CCCC1 (stereo not drawn)	inactive	–
Cc1ccc(C)c(-n2cc(CN3CCN(C(=O)c4ncn[nH]4)CC3)c(-c3ccccc3)n2)c1	inactive	–
COC(=O)C1=C(C(=O)OC)[C@@H]2N(Cc3ccccc3)c3ccccc3[C@@]23C[C@@H](C(=O)OC)N(S(=O)(=O)c2ccc(C(F)(F)F)cc2)C3=N1	–	3.2% [at 13.5 µM]
C/C(=N/NC(=O)CCc1ccccc1)c1ccco1	inactive	–
CN(C)C(CNC(=O)c1ccc(S(=O)(=O)NCc2ccco2)cc1)c1ccccc1 (stereo not drawn)	inactive	–
Cc1cccc(C)c1NC(=O)c1ccc(CN2CCc3ccccc3C2)cc1	inactive	–
COC(=O)c1ccc(COC(=O)c2cnccn2)cc1	inactive	–
CCOC(=O)C1(Cc2cccc(OC)c2)CCCN(S(=O)(=O)c2cccnc2)C1 (stereo not drawn)	inactive	–

Structure (SMILES)	Potency	activity, negative = inhibition
COc1ccc(C2(CNC(=O)Cc3ccc(OC)c(OC)c3)CCCC2)cc1	inactive	–
COc1ccc(CCc2nnc(CCC(=O)NCc3cnn(-c4ccccc4C)c3)o2)cc1	inactive	–
Cc1c(Cl)cnc(NC(=O)COC(=O)c2ccc(S(=O)(=O)NCc3ccco3)cc2)c1Cl	inactive	–
CC/C(O)=C1\C(=O)CC(C)(C)CC1=NCCc1nc2ccccc2[nH]1	inactive	–
C=C(Cl)COC(=O)C1C2C=CC(C2)C1C(=O)O (stereo not drawn)	17.8 µM (active)	–
COc1ccc(CCNC(=O)Cn2c(=O)n(CC3CCCO3)c(=O)c3ccccc32)cc1OC (stereo not drawn)	inactive	–
CC1CC(C)(C)NC(=S)N1CCC(=O)N1CCN(Cc2ccccc2)CC1 (stereo not drawn)	inactive	–
CCOC(=O)C1=NO[C@@]2(C=C(Br)C(=O)[C@H]3O[C@H]32)C1	inactive	–
CC(C)C(=O)NCc1cc(-c2ccc(Cl)cc2)no1	inactive	–
CCN(CC(=O)Nc1ccc(Cl)c(S(=O)(=O)N(C)C)c1)Cc1nc2ccccc2c(=O)[nH]1	25.1 µM (active)	–
COC(=O)NNC1=CC(=O)CC(C)(C)C1	inactive	–
COCCCNC(=S)NC(=O)c1ccccc1	inactive	–
C=CCn1cnc2scc(-c3ccccc3)c2c1=O	inactive	–
COc1ccc(NC(=O)c2ccccc2[N+](=O)[O-])cc1OC	inactive	–
CCCCCCCC/C=C\CCCCCCCC(=O)OC[C@H](CO)OC(C)=O	inactive	–
CCC(=O)Nc1ccc(Nc2nc(Cl)nc(Nc3ccc(NC(=O)CC)cc3)n2)cc1	inactive	–
COC(=O)c1sccc1NN1C(=O)c2ccccc2C1=O	inactive	–
Cc1ccc(S(=O)(=O)NCCC(c2ccccc2)c2ccccc2)cc1C(=O)O	inactive	–
COc1ccc(CN(C)C(=S)Nc2ccc(Cl)cc2Cl)cc1	inactive	–
CC(C)NC(=O)NCCCCCCS(C)=O (stereo not drawn)	inactive	–
Clc1ccccc1CSc1nnc(-c2ccco2)c(-c2ccco2)n1	10 µM (active)	–
Cc1ccc(C)c(NC(=O)CCC(=O)NNC(=O)c2cccs2)c1	inactive	–

Structure (SMILES)	Potency	activity, negative = inhibition
CCN(CC(=O)NC1CCS(=O)(=O)C1)S(=O)(=O)c1ccccc1 (stereo not drawn)	inactive	–
CN(C)S(=O)(=O)c1cccc(C(=O)Nc2cccnc2)c1	inactive	–
C/C(=N\NC(=O)c1cccnc1)c1ccc(-n2ccnc2)cc1	inactive	–
CCOc1ccc(S(=O)(=O)NCC2CCCO2)cc1 (stereo not drawn)	inactive	–
CC(=O)c1ccc(NC(=O)N[C@@H](Cc2ccccc2)C(=O)O)cc1	inactive	–
O=C(c1ccc(N2CCOCC2)c([N+](=O)[O-])c1)N1CCN(S(=O)(=O)c2cccs2)CC1	inactive	–
O=C(/C=C/c1ccc(Cl)cc1)Nc1ccc(Br)cn1	inactive	–
COc1ccc(-c2nc(CS(=O)CC(=O)N3CCc4ccccc4C3)c(C)o2)cc1 (stereo not drawn)	25.1 µM (active)	–
CN1CCC(=NNC(=O)c2ccc(N(Cc3ccc(Cl)cc3)S(C)(=O)=O)cc2)CC1	8.91 µM (active)	–
CCCCOc1ccc(C(=O)N/C(=C/C=C/c2ccccc2)C(=O)N2CCOCC2)cc1	25.1 µM (active)	–
CCOc1ccc(C(=O)NC(=S)Nc2ccc(NC(=O)C(C)C)cc2)cc1[N+](=O)[O-]	inactive	–
COc1ccc(NS(=O)(=O)c2cc(NC(=O)CC(=O)c3ccc([N+](=O)[O-])cc3)ccc2C)cc1	inactive	–
CCOc1cc(NC(=O)CCl)c(OCC)cc1NC(C)=O	25.1 µM (active)	–
CCC(=O)NC(=S)Nc1ccc(NC(=O)c2ccco2)c(Cl)c1	3.55 µM (active)	–
OCCC1CN(Cc2ccc3nsnc3c2)CCN1C1CCCC1 (stereo not drawn)	inactive	–
Cc1ccc(S(=O)(=O)N2CCC(C(=O)N[C@@H](C)C(=O)NCc3ccco3)CC2)cc1	inactive	–
CCn1c(CSc2ncccn2)nnc1SCC(=O)N1c2ccccc2CC1C (stereo not drawn)	25.1 µM (active)	–
COc1ccc(C(=O)NC(=O)CSc2nnc(-c3ccco3)n2-c2ccccc2)cc1	31.6 µM (active)	–
Cc1cc(NC(=O)COn2nnc3ccccc32)no1	inactive	–
Cc1cnc(C(=O)OCC(=O)N2CCc3ccccc32)cn1	3.16 µM (active)	–
CCC1S/C(=N/N=C/c2ccco2)NC1=O (stereo not drawn)	inactive	–
COc1ccccc1N1CCN(CCCCOc2ccc(F)cc2)CC1	25.1 µM (active)	–

Structure (SMILES)	Potency	activity, negative = inhibition
Fc1cccc(Cl)c1CSc1ccc(-c2ccco2)nn1	20 µM (active)	–
Cc1ccc(OCC(=O)NNC(=S)NCc2ccccc2)cc1	inactive	–
CSc1ncccc1C(=O)NC1CCCCCC1	inactive	–
O=C(NC1CCCC1)C(c1ccc(N2CCOCC2)cc1)N(C(=O)c1ccco1)c1ccccc1F (stereo not drawn)	inactive	–
C/[N+]([O-])=C\c1ccc([N+](=O)[O-])o1	inactive	–
O=C(OCc1ccccc1F)c1ccc2c(c1)OCCO2	inactive	–
CC1CN(Cc2nc3c(c(=O)n(C)c(=O)n3C)n2Cc2cccc(Cl)c2)CC(C)O1 (stereo not drawn)	inactive	–
COCCNC(=O)/C(C#N)=C/c1cccc(OCc2ccccc2)c1	inactive	–
CCSC1=NCCN1S(=O)(=O)c1ccc(F)cc1	inactive	–
CCC(CC)NC(=O)/C=C/c1cccc([N+](=O)[O-])c1	inactive	–
CCc1ccccc1N1CN(Cc2ccco2)CNC1=S	inactive	–
COc1ccc(-c2[nH]ncc2CN(Cc2nccn2C)C(C)C)cc1F	inactive	–
COc1cccc(-c2nc3n(n2)C(c2ccccc2Cl)C(C(N)=O)=C(C)N3)c1 (stereo not drawn)	inactive	–
CN1CCN(S(=O)(=O)c2cccc(C(=O)N3CCc4ccccc43)c2)CC1	inactive	–
CC1(C)C(c2cccs2)=[N+]([O-])C2(CCCCC2=O)N1O (stereo not drawn)	22.4 µM (active)	–
Cn1cc(/C=C/C(=O)N2CCCC(C(=O)c3ccc(C(F)(F)F)cc3)C2)cn1 (stereo not drawn)	inactive	–
CC(C)NC(=O)CSc1nnc(COc2ccccc2Cl)o1	inactive	–
Cc1ccnc(Nc2nc3ccccc3s2)n1	inactive	–
Cc1nn(C)c(C)c1Sc1ccccc1N	inactive	–
O=C(N/N=C/c1cc([N+](=O)[O-])ccc1O)/C(=C\c1cccs1)NC(=O)c1ccccc1	inactive	–
CC1CC(C)CN(CCC(=O)Nc2ccc3c(c2)CCC3)C1 (stereo not drawn)	inactive	–
CCc1cc2c(=O)c(-c3nc4ccccc4n3C)c(CCCC(=O)O)oc2cc1OC(=O)C(C)(C)C	inactive	–

Structure (SMILES)	Potency	activity, negative = inhibition
COc1ccc2c(CN3CCN(S(=O)(=O)c4cccs4)CC3)cc(=O)oc2c1	14.1 µM (active)	–
CC1CCN(c2ccc(S(=O)(=O)Nc3cc(C(=O)O)cc(C(=O)O)c3)cc2[N+](=O)[O-])CC1	inactive	–
CCOC(=O)C1CCN(C(=O)C2(NC(=O)Nc3cccc(F)c3)CCCCC2)CC1	inactive	–
Cc1ccsc1/C=C1\SC(N2CCOCC2)=NC1=O	14.1 µM (active)	–
CCOc1ccc(NS(=O)(=O)c2ccc(C)c(C(N)=O)c2)cc1	inactive	–
O=S(=O)(NCCc1ccccc1)c1ccccc1	inactive	–
Cc1ccc(Cn2nnc3c(=O)n(CC(=O)N4CCCCC4)cnc32)cc1	inactive	–
COc1ccc(OCc2n[nH]c(=S)n2N)cc1	4.47 µM (active)	–
CCOc1ccc(NC(=O)CSc2nc3c(c(=O)n2-c2ccccc2OC)SCC3)cc1	17.8 µM (active)	–
Cc1cc(C)n(CCNCc2c(C(=O)N3C[C@@H](C)O[C@@H](C)C3)nc3ccc(Cl)cn23)n1	inactive	–
Cc1ccnc(N)c1	inactive	–
CC(C)c1cnc(NC(=O)Cc2ccccc2)s1	inactive	–
Fc1ccc(N2CCN(Cc3cnc(Oc4ccc(Br)cc4)s3)CC2)cc1	inactive	–
CCc1nnc(NC(=O)c2cccc(S(=O)(=O)N(C)c3ccc(OC)cc3)c2)s1	inactive	–
CC1CCCN(CCOCCOc2ccccc2-c2ccccc2)C1 (stereo not drawn)	inactive	–
O=c1[nH]oc(O)c1-c1ncc(C(F)(F)F)cc1Cl	inactive	–
CCN(CC)CCCNC(=O)Cn1cnc2sc(C)c(S(=O)(=O)N3CCN(c4ncccn4)CC3)c2c1=O	inactive	–
Cc1nn(Cc2ccc(Cl)cc2)c(Cl)c1/C=N/NC(=O)c1cccnc1	inactive	–
Cc1c(C(=O)O)nnn1-c1nonc1N	inactive	–
CC(=O)c1ccc(NC(=S)N(Cc2ccccc2)C(C)C2CC2)cc1 (stereo not drawn)	inactive	–
